# Bioassay records deposited in PubChem by National Center for Advancing Translational Sciences (NCATS).
# Compounds with a hit are over-represented: about 13% of the library has one in this group of screens.
# HCMV antiviral – human cytomegalovirus inhibition; HFF cells, HCMV-luciferase reporter, 72 h; active compounds read low; activity change, negative = inhibition, % at 57.5 µM; actives 4.5% (n = 410,000); in the data active means activity change below about -60%; inconclusive means no clear call, values can overlap the other calls; inactive means above about -39%
#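 HFF cells seeded 16 h at 37C, treated with compounds, infected with luciferase-reporter HCMV at MOI 1 PFU/cell; luciferase read at 72 h post infection, normalized to buffer-only and Salinomycin controls.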
# Pf growth 48h – P. falciparum growth inhibition at 48 hours (one generation) | P. falciparum luciferase growth in erythrocytes, 48 h | Potency, µM (series often up to 28.7 µM), most hits filed as inhibitors | actives 5.9% (n = 310,000) | AID 504832
#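 Luciferase-expressing parasites in RBCs, 2% Hct / 0.1% parasitemia final; RPMI 1640 + 0.5% Albumax; 37 C, 5% CO2, one generation; luminescence read-out, lower signal = inhibition.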
# Pf growth 96h – P. falciparum growth inhibition at 96 hours | actives 6.9% (n = 320,000) | AID 504834 | Potency, µM (titrated, usually from 28.7 µM), hits mostly inhibitors | P. falciparum luciferase reporter growth, 96 h
#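 Delayed-death screen, second-generation endpoint: infected erythrocytes, 2% hematocrit, 0.05% parasitemia final; 96 hours at 37 C, 5% CO2; luciferase detection reagent; luminescence decrease equals reduced growth.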
# HCV inhibitor – inhibitors of hepatitis C virus infection. Huh7.5.1 HCVcc-Cre infection, luciferase reporter, 44 h. Potency, µM (top dose mostly 41.8 µM), most hits filed as inhibitors. actives 3.4% (n = 340,000). AID 651820
#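 Antiviral activity was scored by luciferase reporter output from cells infected with HCVcc-Cre (~0.5 moi) in presence of compound, 44 h infection period, cells seeded 1,000/well 4 h prior.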
# Hits are given with their value; i = inactive; ? = inconclusive; nt = no result shown; [ ] = dose if it differs, or a comment. Unless noted, the call rests on the fitted dose curve; in most records, active means well fitted inhibition curve with a large enough effect; inconclusive means small, poorly fitted or top-dose-only effect, or another doubt; inactive means no such curve, though single readings can be large or run the other way.
SMILES,HCMV antiviral,Pf growth 48h,Pf growth 96h,HCV inhibitor
Cc1ccc(S(=O)(=O)N(C)C)cc1NC(=O)COc1ccccc1C(=O)Nc1ccccc1,i,12µM,?,?
Cc1cc(C)nc(SCc2ccc(C(=O)NNC(=O)Nc3cccc(Cl)c3)cc2)n1,i,i,i,25.1µM
CCCCN(C(=O)CCC(=O)Nc1cc(C)on1)C(C(=O)NC1CCCC1)c1ccccc1OCC (stereo unspecified),i,15µM,i,i
CCN(CC)Cc1c(O)ccc2c(=O)c(Oc3ccccc3OC)coc12,-61,i,i,i
COc1ccc(N(CC(=O)NCCSCc2ccco2)S(=O)(=O)c2ccccc2)cc1Cl,i,12µM,?,?
COc1cc(C2NC(=O)c3ccccc3O2)cc(OC)c1OC (stereo unspecified),i,nt,?,i
CCOC(=O)N1CCC(NC(=O)CC2C(=O)NCCN2Cc2ccccc2)CC1 (stereo unspecified),i,i,9.3µM,i
CC(O)C1CCC2C3CCC4CC(O)CCC4(C)C3CCC12C (stereo unspecified),nt,i,?,nt
CCN(CC)CCNC(=O)CCn1c(=O)c2cccn2c2cccnc21,i,nt,nt,nt
CCCn1c(SCC(=O)c2cc(C)n(-c3ccc4c(c3)OCO4)c2C)n[nH]c1=O,i,i,?,?
CN(c1ccccc1)c1nc(-n2ccnc2)nc(-n2ccnc2)n1,i,?,nt,?
COc1ccc(/C=C/C(=O)Nc2ccccc2F)cc1S(=O)(=O)N1CCOCC1,i,nt,nt,10µM
CCn1c(=O)c2c(nc3n2CCCN3Cc2ccccc2)n(C)c1=O,i,?,i,i
COc1cccc(N(CC(=O)NCCSCc2ccco2)S(=O)(=O)c2ccccc2)c1,?,?,?,i
CCOC(=O)c1ccc(NC(=O)CC2C(=O)N(c3cccc(OC)c3)C(=O)N2Cc2ccc(OC)cc2)cc1 (stereo unspecified),i,nt,nt,nt
Cc1ccc(-n2nc(C(=O)Nc3ccc(F)cc3Cl)c(=O)n(C)c2=O)cc1,i,nt,nt,nt
O=S(=O)(CC(c1ccccc1)N1CCCCC1)c1ccc(Cl)cc1 (stereo unspecified),i,i,i,i
O=C(CSc1ccc2nnc(-c3ccccn3)n2n1)Nc1ccccc1,i,13µM,?,i
CCCC1(C)Nc2ccccc2-c2nc3ccccc3n21 (stereo unspecified),i,?,2.1µM,i
Cc1ccc(-n2nnnc2CNC(=O)C(C)(C)C)cc1C,i,nt,nt,nt
CCc1ccc(C(=O)c2cn(CC(=O)Nc3ccc(F)c(F)c3)c3cc(OC)c(OC)cc3c2=O)cc1,-67,nt,nt,nt
O=C(C1CCCN(c2ncnc3c2nc2n3CCCCC2)C1)N1CCCCC1 (stereo unspecified),i,?,i,i
COc1ccc(CCNC(=O)C(C)n2c(=O)cc(C(F)(F)F)c3c(C)nn(C)c32)cc1OC (stereo unspecified),i,nt,nt,nt
CCc1ccccc1NC(=O)CSc1nc2cc(C(=O)NCC3CCCO3)ccc2c(=O)n1CC1CCCO1 (stereo unspecified),i,nt,nt,nt
O=C(c1ccc(Cn2cc(Br)cn2)cc1)N1CCN(c2ccccc2)CC1,i,i,i[5.75 µM],?
SMILES,HCMV antiviral,Pf growth 48h,Pf growth 96h,HCV inhibitor
CCOC(=O)C1=CCN(S(=O)(=O)c2ccccc2C)C1c1ccc(Cl)c(Cl)c1 (stereo unspecified),-76,nt,nt,nt
C[C@@H]1C[C@H]2OC(=O)C3(CO3)[C@H]2[C@H](O)[C@]2(C)C(=O)C3OC3[C@@H]12 (stereo partly specified),nt,12µM,?,nt
COc1ccc(C2CC(c3ccc(OC)cc3O)=NN2C(=O)c2ccccc2)cc1 (stereo unspecified),i,i[0.00184 µM],?,i
O=C(NC(=S)Nc1ccc(CN2CCOCC2)cc1)c1ccc(-c2ccc(Cl)cc2)o1,i,i,?,i
CC(C)c1ccc(S(=O)(=O)N2CCN(C(=O)CCNC(=O)Nc3ccccc3)CC2)cc1,i,11.7µM,?,i
COc1ccc(C2CC(c3ccc4ccccc4c3OC(C)=O)=NN2C(C)=O)cc1 (stereo unspecified),i,?,i,?
COc1ccc(-c2ccc(=O)n(Cc3cccc([N+](=O)[O-])c3)n2)cc1,i,i,i,11.2µM
Cc1sc2ncnc(N3CCN(S(=O)(=O)c4ccc(F)cc4)CC3)c2c1C,?,i,i,?
CN1CCc2nc(SCC(=O)Nc3ccc(OC(F)(F)F)cc3)c(C#N)c(-c3cccs3)c2C1,i,i,i,12.6µM
Cn1cnnc1SCC(=O)n1c2ccccc2c2ccccc21,i,i,i,i
COC(=O)[C@@H](CC(C)C)N(Cc1ccccc1)S(=O)(=O)N(Cc1ccccc1)[C@@H](CC(C)C)C(=O)OC,?,nt,nt,i
CC(=O)OC(C)(C)/C=C/C(=O)[C@](C)(O)C1[C@H](O)C[C@@]2(C)C3CC=C4C(C=C(O[C@@H]5O[C@H](CO)[C@@H](O)[C@H](O)[C@H]5O)C(=O)C4(C)C)[C@]3(C)C(=O)C[C@]12C (stereo partly specified),-86,nt,nt,i[8.37 µM]
